# According to the supplement of paper PMC4166925:
# ± gives the standard deviation of the averaged measurements. Whole data set: some 33,000 sequences, median “E-score (dimensionless, -0.5 to 0.5)” near -0.049, cut for the highest 2% near 0.37. The full list was thinned out, with the highest values kept by preference.
# Tested on: T1, PmTbr T-box DNA-binding domain (GST fusion)
# T1 sequence: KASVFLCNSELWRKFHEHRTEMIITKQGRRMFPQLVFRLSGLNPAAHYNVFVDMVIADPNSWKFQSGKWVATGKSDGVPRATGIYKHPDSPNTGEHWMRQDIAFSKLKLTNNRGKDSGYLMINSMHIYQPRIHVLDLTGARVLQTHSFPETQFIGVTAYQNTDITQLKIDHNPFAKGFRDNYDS
# Assay: PBM E-score of 8-mer (E-score (dimensionless, -0.5 to 0.5)); Tbr is Tbrain of the sea star Patiria miniata (Pm) or the sea urchin Strongylocentrotus purpuratus (Sp); higher = stronger binding preference
# Conditions: the construct has about 5 more residues each side
# Method: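 Universal protein-binding microarray (Agilent AMADID 016060, 60-bp probes with a 35-bp variable region) incubated with 200 nM GST-fused Patiria miniata Tbr T-box DNA-binding domain (residues 272-466) in PBS pH 7.5. Scored for every ungapped 8-mer (given with its reverse complement) by the Universal PBM Analysis Suite as E-score (modified Wilcoxon-Mann-Whitney enrichment, range -0.5 to 0.5; >0.45 counts as bound) and Z-score of median probe intensity. Two replicate arrays (datasets 1 and 2).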
# 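Further: 200 nM protein in PBS on universal arrays averaged over duplicate arrays.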
row,Sequence,PBM E-score of 8-mer
1,AAGAGCGC,-0.188 ± 0.004
2,CATTCAGG,0.0358 ± 0.077
3,CGTGTGTC,0.204 ± 0.018
4,TACACCCA,0.129 ± 0.046
5,ATCGCAGG,0.0806 ± 0.064
6,AGACCTGA,-0.102 ± 0.055
7,ACTAGGTC,-0.143 ± 0.0081
8,CCTCGCGA,0.281 ± 0.00058
9,AGTCGATA,0.147 ± 0.016
10,AGGCGCGA,0.463 ± 0.0056
11,AGGCCTGG,-0.293 ± 0.041
12,CGAGTGCA,-0.0272 ± 0.087
13,CCACCTTC,0.31 ± 0.02
14,CCACTTCG,0.254 ± 0.028
15,CTTATGGC,-0.0928 ± 0.041
16,GGCGTTAA,0.377 ± 0.024
17,AATCGCGA,0.3771 ± 0.0028
18,CACCTCGA,0.4483 ± 0.002
19,AGTAACAG,0.037 ± 0.085
20,GATCGCAC,0.42 ± 0.018
21,ATTAACAA,0.173 ± 0.14
22,ACCCACGG,-0.132 ± 0.022

row,Sequence,PBM E-score of 8-mer
1,AATCACAC,0.462 ± 0.0075
2,ATTGTCGA,0.0764 ± 0.052
3,CAGACCCA,-0.0557 ± 0.00088
4,CATTCTTA,-0.235 ± 0.007
5,ATACTTGG,-0.174 ± 0.046
6,TATTCCGA,-0.274 ± 0.013
7,GAAGGACA,-0.0775 ± 0.028
8,GCATATAC,-0.081 ± 0.0014
9,AGCAGGTG,0.414 ± 0.026
10,GATTAGAC,-0.0447 ± 0.044
11,GTGTCAAA,0.448 ± 0.0094
12,ATAACAAA,-0.00818 ± 0.13
13,CCCTAGGG,-0.16 ± 0.025
14,CAAAGGTG,0.436 ± 0.018
15,ATGTCAAG,-0.0802 ± 0.059
16,GGAGCTCA,-0.0734 ± 0.021
17,AGTGTCGC,0.415 ± 0.019
18,AGGTTCTC,0.0874 ± 0.028
19,GCATGTAA,-0.124 ± 0.0041
20,TAACAAGA,0.0263 ± 0.085
21,AGTTCACC,-0.0448 ± 0.0017
22,GGCGATAA,0.276 ± 0.048

row,Sequence,PBM E-score of 8-mer
1,CGAAGAGC,-0.116 ± 0.044
2,CACCTGAG,0.37535 ± 0.00034
3,ACCACACC,0.361 ± 0.023
4,CTGGCACA,0.241 ± 0.0048
5,GCCATGTA,-0.101 ± 0.045
6,AGATGTCC,-0.322 ± 0.016
7,ATCTACCG,-0.157 ± 0.067
8,GGCGACAA,0.3812 ± 0.0024
9,CCACTTGC,0.158 ± 0.056
10,CCGAGGGA,-0.236 ± 0.0027
11,ACTGTTAG,0.217 ± 0.017
12,GACTTGGA,-0.167 ± 0.064
13,AGCAGGTC,0.0259 ± 0.014
14,ATTCTCGG,-0.082 ± 0.071
15,AATTCACA,0.2798 ± 0.0014
16,ATGGGCCA,-0.105 ± 0.04
17,GCCTCTTA,-0.0658 ± 0.019
18,AGATAGCT,-0.0197 ± 0.1
19,ATCACGCC,0.372 ± 0.017
20,CGGTGGTA,-0.00583 ± 0.042
21,GTTCCGGA,-0.29 ± 0.027
22,CATGACAA,0.204 ± 0.047

row,Sequence,PBM E-score of 8-mer
1,GGTTCGCA,0.334 ± 0.02
2,CTTCGCGA,0.277 ± 0.011
3,TGGCACCA,0.377 ± 0.0055
4,ATGTCACC,0.385 ± 0.015
5,ACAAGTGC,0.249 ± 0.005
6,CTGACAAC,0.257 ± 0.012
7,CATGCGAA,0.108 ± 0.046
8,GGGTGACC,-0.0479 ± 0.082
9,TTGGGAAA,-0.102 ± 0.057
10,CTCGCGAA,0.368 ± 0.0047
11,AGATGCCA,-0.00611 ± 0.051
12,GCGCGCGA,0.2759 ± 0.00057
13,ATCCTTCA,-0.143 ± 0.044
14,AAGTGCGT,0.149 ± 0.039
15,ACGTGTCC,0.0892 ± 0.034
16,CTGAGAAA,0.00608 ± 0.019
17,CTCCTTGC,-0.127 ± 0.067
18,ATGTTACA,0.0933 ± 0.047
19,CACCTCGG,0.426 ± 0.015
20,AGGGTGTG,0.43 ± 0.027
